Test results reported in PubChem BioAssay AID1159580 (chemical genetic matrix, 2015).
The campaign covered roughly 5,500 compounds. About 2,000 (36%) were called active. Another 18% or so got no clear call; they are omitted. The list shows a part of the results. Unmarked numbers belong to inactive results. Cut-off read from the data, not from the text of the source: active = normalized growth mostly below about 0.91 (no sharp cut-off); inconclusive = no clear call, values can overlap the other calls; inactive = mostly above about 0.92.

Assay: chemical genetic growth profiling, strain panel (AID 1159580);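 note: tested at 20 µM; growth read once vehicle control cultures reached saturation at 30 °C; 1 = growth at the plate median or of vehicle wells; lower values mean less growth of the strain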
Details: growth OD
[1] = S. cerevisiae deletion strains, locus YAL013W, strain DEP1, active compounds read low
[2] = S. cerevisiae deletion strains, locus YBR229C, strain ROT2, active compounds read low
[3] = S. cerevisiae deletion strains, locus YDL101C, strain DUN1, active compounds read low
[4] = S. cerevisiae deletion strains, locus YDL134C, strain PPH21, active compounds read low
[5] = S. cerevisiae deletion strains, locus YDR150W, strain NUM1, active compounds read low
[6] = S. cerevisiae deletion strains, locus YEL061C, strain CIN8, active compounds read low
[7] = S. cerevisiae deletion strains, locus YGR078C, strain PAC10, active compounds read low
[8] = S. cerevisiae deletion strains, locus YHR030C, strain SLT2, active compounds read low
[9] = S. cerevisiae deletion strains, locus YHR087W, strain rtc3, active compounds read low
[10] = S. cerevisiae deletion strains, locus YJR043C, strain POL32, active compounds read low
[11] = S. cerevisiae deletion strains, locus YJR075W, strain HOC1, active compounds read low
[12] = S. cerevisiae deletion strains, locus YLR039C, strain RIC1, active compounds read low
[13] = S. cerevisiae deletion strains, locus YLR058C, strain SHM2 (second series), active compounds read low
[14] = S. cerevisiae deletion strains, locus YLR085C, strain ARP6, active compounds read low
[15] = S. cerevisiae deletion strains, locus YLR262C, strain YPT6, active compounds read low
[16] = S. cerevisiae deletion strains, locus YML094W, strain GIM5, active compounds read low
[17] = S. cerevisiae deletion strains, locus YMR219W, strain ESC1, active compounds read low
[18] = S. cerevisiae deletion strains, locus YMR263W, strain SAP30, active compounds read low
[19] = S. cerevisiae deletion strains, locus YNL153C, strain GIM3, active compounds read low
[20] = S. cerevisiae deletion strains, locus YNL298W, strain CLA4 (second series), active compounds read low
[21] = S. cerevisiae deletion strains, locus YNL322C, strain KRE1, active compounds read low
[22] = S. cerevisiae deletion strains, locus YNR030W, strain Alg12, active compounds read low
[23] = S. cerevisiae deletion strains, locus YPL055C, strain LGE1, active compounds read low
[24] = S. cerevisiae deletion strains, locus YPL241C, strain CIN2, active compounds read low
[25] = S. cerevisiae deletion strains, locus YPR135W, strain CTF4, active compounds read low

CCN(CC)c1ccc(NC(=O)c2c(F)cccc2F)c(N(CC)CC)n1
normalized growth [1]: 0.986
normalized growth [2]: 0.98
normalized growth [3]: 0.955
normalized growth [4]: 0.993
normalized growth [5]: 0.99
normalized growth [6]: 0.964
normalized growth [7]: 0.98
normalized growth [8]: 0.698
normalized growth [9]: 0.952
normalized growth [10]: 0.99
normalized growth [11]: 0.954
normalized growth [12]: 0.815
normalized growth [13]: 1
normalized growth [14]: 0.91
normalized growth [15]: 0.863
normalized growth [16]: 0.953
normalized growth [17]: 0.997
normalized growth [18]: 1
normalized growth (S. cerevisiae deletion strains, locus YMR307W, strain GAS1, active compounds read low): 0.574 (active)
normalized growth [19]: 0.991
normalized growth [20]: 0.935
normalized growth [21]: 0.987
normalized growth [22]: 0.942
normalized growth [23]: 0.963
normalized growth [24]: 1.05
normalized growth [25]: 0.8
normalized growth (S. cerevisiae strains, strain wild type, active compounds read low): 0.988

O=C(Nc1cc2cc([N+](=O)[O-])ccc2oc1=O)c1c(F)cccc1F
normalized growth [1]: 1.02
normalized growth [2]: 1.02
normalized growth (S. cerevisiae deletion strains, locus YCL061C, strain MRC1, active compounds read low): 0.989
normalized growth [3]: 0.98
normalized growth [4]: 1.01
normalized growth [5]: 0.96
normalized growth [6]: 1.01
normalized growth [7]: 1
normalized growth [8]: 0.994
normalized growth [9]: 1.09
normalized growth (S. cerevisiae deletion strains, locus YJL187C, strain SWE1, active compounds read low): 1.03
normalized growth [10]: 0.999
normalized growth [11]: 1.02
normalized growth [12]: 1.07
normalized growth [13]: 1.04
normalized growth [14]: 1.07
normalized growth [15]: 1.07
normalized growth [16]: 1.05
normalized growth [17]: 1.03
normalized growth [18]: 0.936
normalized growth (S. cerevisiae deletion strains, locus YNL128W, strain TEP1, active compounds read low): 1.01
normalized growth [19]: 1.02
normalized growth [20]: 1.02
normalized growth [21]: 1.01
normalized growth [22]: 1.04
normalized growth (S. cerevisiae deletion strains, locus YOL006C, strain TOP1, active compounds read low): 1
normalized growth [23]: 1.03
normalized growth [24]: 1.02
normalized growth [25]: 1.01
